This note sets out measurements from PubChem BioAssay.

For assay [1], the system named is Human papillomavirus type 1a protein E7 (residues 44-93). Nature of the assay: HPV1a E7 fragment binders on microarrays, primary screen, biochemical, small-molecule microarray, residues 44-93, 635 nm fluorescence (AID 1108).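 Further: E7 fragment applied at 1 µg/mL in TBST for 1 h at 4 C; score combines spot fluorescence with its signal to noise ratio.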 The note with it: small-molecule microarray binding, fluorescence 635 nm; higher = more signal.
Assay [2] can be described thus: modulators of HCV replicon luciferase signal, primary screen, HCV replication inhibitor project, Huh7 cells, luciferase reporter (AID 1109).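 Further: huh7 hepatoma cells harbouring a luciferase neomycin HCV replicon reporter; luciferase luminescence as measure of HCV replicon replication; test concentration not given here.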 Particulars: 48 h, higher = more signal.
Assay [3] addresses Left-right determination factor 2 (Homo sapiens) (UniProt O00292). In words: LEFTY2 binders on small-molecule microarrays, primary screen, biochemical, small-molecule microarray, 635 nm fluorescence scan (AID 1110). The note with it: LEFTY2 binding, higher = more signal.
Assay [4] has as its target Calmodulin-1 (Homo sapiens) (UniProt P0DP23). In words: CALM1 binders on microarrays, EGTA buffer, profiling panel, biochemical, small-molecule microarray, Cy5-labelled CALM1 (AID 1111).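 Further: labelled calmodulin applied in Tris saline Tween buffer holding calcium plus EGTA and DTT.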 Particulars: Cy5-CALM1 binding fluorescence, higher = more signal.
For assay [5] the target is unchanged. In words: calcium-bound CALM1 binders on microarrays, profiling panel, artefact control for SMM control-protein annotation, biochemical, small-molecule microarray, Cy5-labelled CALM1, plus calcium (AID 1112).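 Further: score merges spot fluorescence with signal to noise from triplicate slides.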 The note with it: Cy5-CALM1 binding fluorescence, higher = more signal.
Assay [6] can be described thus: small-molecule microarray binders of probe aWnt5a, primary screen, biochemical, biotinylated probe, 635/667 nm fluorescence (AID 1113).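 Further: score merges 667 nm fluorescence intensity with signal-to-noise per printed feature.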 The note with it: higher = more signal.
Assay [7] in a line: small-molecule microarray binders of probe aShh, primary screen, biochemical, biotinylated probe, 635/667 nm fluorescence (AID 1114).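 Further: probe is biotin-labelled aShh protein from a stem cell growth factor screen; measures binding of labelled protein to compounds printed on the slide; score merges feature fluorescence at 667 nm with signal-to-noise.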 The note with it: higher = more signal.
Assay [8] in a line: small-molecule microarray binders of probe aNog, primary screen, biochemical, biotinylated probe, 635/667 nm fluorescence (AID 1115).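 Further: probe is biotinylated aNog protein used at 0.15 µg/mL for 1 h at 4 C; z-score combines 667 nm fluorescence of each spot with its signal to noise.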 Particulars: higher = more signal.
The target in assay [9] is Torsin-1A-interacting protein 1 (Homo sapiens) (UniProt Q5JTV8). Nature of the assay: LAP1 binders from COS7 cell lysate, primary screen, small-molecule microarray, 635/667 nm fluorescence (AID 1116). The note with it: COS7-hLAP1 lysate binding, 635 nm fluorescence, higher = more signal.
Torsin-1A-interacting protein 1 (Homo sapiens), sequence (Q5JTV8 whole entry, looked up): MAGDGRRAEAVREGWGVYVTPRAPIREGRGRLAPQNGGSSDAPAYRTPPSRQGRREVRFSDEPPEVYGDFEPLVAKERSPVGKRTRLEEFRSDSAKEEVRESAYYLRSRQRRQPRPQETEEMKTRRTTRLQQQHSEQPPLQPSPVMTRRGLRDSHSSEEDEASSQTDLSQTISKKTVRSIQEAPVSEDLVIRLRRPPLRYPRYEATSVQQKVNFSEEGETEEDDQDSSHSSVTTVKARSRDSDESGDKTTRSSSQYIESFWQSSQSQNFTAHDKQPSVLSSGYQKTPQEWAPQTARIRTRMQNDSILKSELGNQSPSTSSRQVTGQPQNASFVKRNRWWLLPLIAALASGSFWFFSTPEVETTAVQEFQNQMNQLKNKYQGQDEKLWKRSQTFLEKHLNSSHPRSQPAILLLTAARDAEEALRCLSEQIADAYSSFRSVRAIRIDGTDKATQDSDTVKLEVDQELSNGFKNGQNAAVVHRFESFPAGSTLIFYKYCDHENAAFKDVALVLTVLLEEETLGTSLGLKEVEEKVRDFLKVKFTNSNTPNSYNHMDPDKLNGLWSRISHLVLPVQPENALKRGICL
Assay [10] concerns the target Alpha-bungarotoxin (Bungarus multicinctus) (UniProt P60615). Nature of the assay: alpha-bungarotoxin binders on microarray, profiling panel, artefact control for SMM control protein annotation, biochemical, small-molecule microarray, Alexa647 label, 635/667 nm fluorescence (AID 1117). The note with it: alpha-BTX-A647 binding fluorescence, higher = more signal.
The target of a further assay is Albumin (Bos taurus) (UniProt P02769). In words: bovine serum albumin binders on microarray, profiling panel, artefact control for SMM control protein annotation, biochemical, small-molecule microarray, Alexa647 label, 635/667 nm fluorescence (AID 1118).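 Further: score merges 667 nm emission intensity and signal-to-noise per printed compound spot.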 Particulars: BSA-A647 binding, fluorescence 635 nm, higher = more signal.
Albumin (Bos taurus), sequence (P02769 whole entry, looked up): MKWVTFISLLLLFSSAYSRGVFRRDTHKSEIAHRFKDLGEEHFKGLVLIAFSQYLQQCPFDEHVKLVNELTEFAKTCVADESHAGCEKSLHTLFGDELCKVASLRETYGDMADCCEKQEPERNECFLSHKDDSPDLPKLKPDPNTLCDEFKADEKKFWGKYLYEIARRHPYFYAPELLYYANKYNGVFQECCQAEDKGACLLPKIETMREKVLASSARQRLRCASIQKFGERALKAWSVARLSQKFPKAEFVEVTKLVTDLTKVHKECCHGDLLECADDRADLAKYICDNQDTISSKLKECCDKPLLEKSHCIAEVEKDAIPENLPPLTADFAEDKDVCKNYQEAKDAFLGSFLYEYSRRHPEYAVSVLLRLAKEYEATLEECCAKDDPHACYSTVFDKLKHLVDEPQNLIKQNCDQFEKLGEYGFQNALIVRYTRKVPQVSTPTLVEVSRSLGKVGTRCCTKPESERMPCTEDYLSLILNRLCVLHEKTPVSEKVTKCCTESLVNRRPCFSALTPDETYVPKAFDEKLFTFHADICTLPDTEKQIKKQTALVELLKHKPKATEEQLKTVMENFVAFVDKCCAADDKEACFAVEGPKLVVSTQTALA
A short description of assay [11]: small-molecule microarray binders of probe aXIP, primary screen, biochemical, NeuroSMM set, 635/667 nm fluorescence (AID 1119).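 Further: probe is the protein aXip251-270 applied at 1 µg/mL to compound-printed slides; binding of probe to printed compounds measured as 667 nm fluorescence plus signal to noise.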 The note with it: higher = more signal, called active from +8 up or from −8 down.
The nature of assay [12]: small-molecule binders of probe aNOTCH3, primary screen, biochemical, small-molecule microarray, 635/667 nm fluorescence (AID 1120).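 Further: probe is a biotin-tagged antibody raised against NOTCH3 rather than NOTCH3 protein; score merges spot fluorescence near 667 nm with spot signal to noise.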 The note with it: higher = more signal.
The nature of assay [13]: small-molecule binders of probe aNOTCH2, primary screen, biochemical, small-molecule microarray, 635/667 nm fluorescence (AID 1121).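 Further: score merges feature fluorescence read at 667 nm with its signal to noise.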 Particulars: higher = more signal.
For assay [14], the target named is Carbonic anhydrase 2 (Homo sapiens) (UniProt P00918). In words: CAII small-molecule binders, profiling panel, biochemical, small-molecule microarray, Alexa647-labelled CAII (AID 1122). Particulars: CAII-A647 binding fluorescence, higher = more signal.
Assay [15] is described as follows: COS7 lysate on small-molecule microarray, probe aHis, 635 nm (AID 1123).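 Further: z-score combines 667nm fluorescence intensity with signal-to-noise per printed compound spot.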 The note with it: COS7 cell lysate, fluorescence, higher = more signal.
Assay [16] is described as follows: compound binding in COS7 lysate, probe aLAP1, primary screen, cell lysate, small-molecule microarray (AID 1124).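 Further: lysate comes from COS7 cells expressing LAP1 and is applied at 0.3 µg/mL; score merges spot fluorescence near 667 nm with signal-to-noise over triplicate slides.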 The note with it: probe aLAP1, fluorescence, higher = more signal.
Another assay relates to Sam68 (KHDRBS1). Nature of the assay: Sam68 small-molecule binders, primary screen, biochemical, small-molecule microarray, 635 nm fluorescence (AID 1125).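 Further: score merges 667 nm channel intensity with signal to noise over triplicate slides.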 The note with it: small-molecule microarray binding, higher = more signal.
Assay [17] relates to Chordin-like protein 2 (CHRDL2). Nature of the assay: CHRDL2 small-molecule binders, primary screen, biochemical, small-molecule microarray, 635 nm fluorescence (AID 1126).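 Further: printed compound slides probed with Chrdl2 protein at 4 µg/mL for 1 h at 4 C; score merges 667 nm emission intensity with signal to noise over three replicate slides.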 The note with it: small-molecule microarray binding, fluorescence 635 nm; higher = more signal.
Assay [18] deals with Concanavalin-A (Canavalia ensiformis) (UniProt P02866). Nature of the assay: ConA small-molecule binders, primary screen, artefact control for SMM control protein annotation, biochemical, small-molecule microarray, Alexa647 label, 635 nm (AID 1127).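 Further: z combines 667 nm emission intensity with signal-to-noise across three replicate slides.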 The note with it: ConA-A647 binding fluorescence, higher = more signal.
Concanavalin-A (Canavalia ensiformis), sequence (P02866 whole entry, looked up): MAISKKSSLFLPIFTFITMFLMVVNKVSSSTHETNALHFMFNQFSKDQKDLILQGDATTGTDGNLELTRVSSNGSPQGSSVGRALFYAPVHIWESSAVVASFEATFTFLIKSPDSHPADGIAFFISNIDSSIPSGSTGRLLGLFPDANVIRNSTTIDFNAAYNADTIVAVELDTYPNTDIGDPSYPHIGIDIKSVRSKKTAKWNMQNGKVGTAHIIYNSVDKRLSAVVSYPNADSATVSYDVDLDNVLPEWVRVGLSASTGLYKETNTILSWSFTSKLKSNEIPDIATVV

The source made the active and inactive calls.

Left-right determination factor 2 (Homo sapiens), sequence (O00292 whole entry, looked up): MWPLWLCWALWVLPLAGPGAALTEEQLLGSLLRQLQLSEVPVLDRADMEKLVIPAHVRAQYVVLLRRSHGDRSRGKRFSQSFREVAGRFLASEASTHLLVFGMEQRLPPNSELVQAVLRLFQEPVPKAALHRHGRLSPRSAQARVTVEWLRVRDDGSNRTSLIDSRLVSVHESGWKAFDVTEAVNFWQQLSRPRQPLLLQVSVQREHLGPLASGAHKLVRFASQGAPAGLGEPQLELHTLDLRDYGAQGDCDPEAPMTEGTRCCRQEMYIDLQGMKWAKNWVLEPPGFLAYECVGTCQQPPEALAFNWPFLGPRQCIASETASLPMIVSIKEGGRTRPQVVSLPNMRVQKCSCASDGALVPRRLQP
Alpha-bungarotoxin (Bungarus multicinctus), sequence (P60615 whole entry, looked up): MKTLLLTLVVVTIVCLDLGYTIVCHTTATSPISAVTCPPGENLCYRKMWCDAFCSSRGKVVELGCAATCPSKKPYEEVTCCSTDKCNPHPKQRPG

As for `CCCCC(=C=CC[C@H](O)c1ccccc1OCCO)C[C@H](O)c1ccccn1`, the composite z-score in assay [1] is 0.0797; in assay [3], 0.377; in [4], -0.0455; in assay [5], -0.351; in assay [6], -0.126; in [7], -0.0769. In addition, the composite z-score was -0.388 in assay [8]; 0.934 in assay [9]; 0.697 in assay [10]; 0.0165 with Albumin (Bos taurus); 0.0311 in assay [12]; -0.164 in [13]. Besides, the composite z-score in [14] is 0.557; in assay [15], -0.137; in [16] it was 0.271; with Sam68 (KHDRBS1), -0.0949; in [17] it was 0.547; in assay [18] it was 0.319. The z-score in [2] was -0.619. The composite Z-score in assay [11] was -0.452 (inactive).
In the case of `O=C(O)[C@@]1(Cc2ccccc2)COC(c2ccc(OCCCO)cc2)=N1`, the composite z-score was 0.0262 in assay [1]; -0.714 in [3]; -0.106 in assay [4]; 0.0951 in assay [5]; -0.217 in [6]; 0.214 in assay [7]. The composite z-score in [8] is 0.0254; in [9], 0.28; in [10] it was -0.47; with Albumin (Bos taurus), -0.584; in [12] it was -0.197; in assay [13], -0.135. In addition, the composite z-score in assay [14] was 0.844; in assay [15], 0.502; in assay [16] it was -0.131; in the assay with Sam68 (KHDRBS1), -0.21; in assay [17] it was -0.675; in assay [18], -0.115. Besides, the z-score in assay [2] amounted to 0.923. Also, the composite Z-score in assay [11] is 0.133 (inactive).
On to `C=CCOC(=O)[C@H]1[C@@H]2C(=O)O[C@@H](c3ccccc3)[C@@H](c3ccccc3)N2[C@@H](c2ccc(OCCOC(=O)[C@H]3C[C@H]4C(=O)N[C@@H](CCCCN(C)C)C(=O)N4[C@H]3c3ccc(O)cc3)cc2)[C@]12C(=O)Nc1ccccc12`, for which the composite z-score was 1.36 in assay [1]; 0.823 in [3]; 0.724 in [4]; -0.707 in assay [5]; -0.0539 in assay [6]; -0.157 in assay [7]. The composite z-score in [8] was -0.206; in [9] it was 0.876; in [10], 0.0397; with Albumin (Bos taurus), -0.144; in assay [12] it was 0.272; in [13] it was -0.185. The composite z-score in assay [14] was determined as 0.415; in assay [15] it was 1.48; in assay [16], 0.0568; in the assay with Sam68 (KHDRBS1) it was 1.29; in [17], 1.21; in assay [18], 1.1. In addition, the z-score in assay [2] was -0.917. Further, the composite Z-score in [11] was -0.168 (inactive).
For the compound `OCc1ccc(-c2cc[n+](Cc3cccc(OC(F)(F)F)c3)cc2)cc1`, the composite z-score was 1.19 in assay [1]; 1.36 in [3]; -0.245 in assay [4]; -0.196 in assay [5]; -0.0006 in assay [6]; -0.0146 in assay [7]. Besides, the composite z-score in [8] is 0.425; in [9], 1.08; in assay [10], 1.9; with Albumin (Bos taurus), 0.503; in [12], 0.11; in assay [13], -0.0254. The composite z-score in assay [14] is 0.894; in [15], 0.813; in assay [16], 1.08; with Sam68 (KHDRBS1), 0.981; in [17], 1.49; in assay [18], 1.08. The compound also gave a z-score in assay [2] of 0.717. Besides, the composite Z-score in [11] is 0.372 (inactive).
Take `C=C(/C(=C/C[C@@H](OC(=O)c1ccncc1)c1cccc(OCCO)c1)c1cc(C(=O)OC)ccc1OC)C(C)C`: the composite z-score in [1] was 0.903; in assay [3] it was 0.521; in assay [4], 0.0576; in assay [5], -0.412; in assay [6], -0.101; in assay [7] it was 0.131. The composite z-score is 0.0051 in assay [8]; 1.11 in assay [9]; 0.462 in [10]; 0.482 with Albumin (Bos taurus); 0.19 in [12]; -0.0207 in assay [13]. Besides, the composite z-score in [14] was found to be 0.597; in assay [15] it was 1.23; in assay [16], 0.763; with Sam68 (KHDRBS1), 1.21; in assay [17], 0.859; in assay [18], 0.996. In addition, the z-score in assay [2] was -2.94. Also, the composite Z-score in assay [11] is 0.25 (inactive).
With `CC(C)c1ccc(NN2C(C(O)c3ccccn3)C=CC3C(=O)N(c4ccccc4)C(=O)C32)cc1` (stereo not given), the composite z-score was 1.51 in assay [1]; 0.581 in [3]; 1.11 in assay [4]; 0.214 in [5]; 0.145 in assay [6]; 0.04 in assay [7]. In addition, the composite z-score in assay [8] was 1.7; in assay [9] it was 1.34; in assay [10], 0.964; with Albumin (Bos taurus), 0.835; in [12] it was 0.447; in assay [13], 0.142. Further, the composite z-score in [14] was 0.808; in assay [15] it was 2.92; in assay [16] it was 0.881; in the assay on Sam68 (KHDRBS1) it was 1.32; in assay [17] it was -0.159; in assay [18], 1.1. Also, the z-score in [2] was -0.112. In addition, the composite Z-score in assay [11] is -0.232 (inactive).
